From PubChem BioAssay AID463173 (ICCB-Longwood Screening Facility, Harvard Medical School, 2010)
Among all 52,000 compounds or so, about 4,300 (8.3%) were called active. Rule as the data show it: active = survival mostly below about 52% (no sharp cut-off); inactive = mostly above about 56%. The sample as a whole holds a higher share of actives than the screen did.

System: DeltatarO mutant
Test: growth inhibition of S. aureus wild type versus tarO mutant, primary screen, teichoic acid synthesis inhibitors, RN4220, OD600 (AID 463173)
Conditions: OD600, 18 h, active compounds read low, screened at 18.75 µg/mL (by protocol)

Structure (SMILES)	survival
Cc1nn(S(=O)(=O)c2ccc(F)cc2)c(C)c1S(=O)(=O)N1CCCCC1	72% (inactive)
CCCN(CCC)CCNC(=O)c1cc(-c2ccc(Br)s2)nc2ccccc12	68% (inactive)
Cc1ccc(N2CC(NC(=O)Cc3cccs3)CC2=O)cc1C (stereo not drawn)	25% (active)
COc1ccccc1NC(=O)Cn1c(=O)n(Cc2ccccc2)c(=O)c2sc3ccccc3c21	68% (active)
Cc1ccc(-c2noc(CCC(=O)N(C)c3ccccc3F)n2)cc1	38% (active)
CC(C)NC(=O)C1CCC(Cn2c(=O)c3sccc3n(CC(=O)Nc3ccccc3)c2=O)CC1 (stereo not drawn)	74% (inactive)
O=C(CCn1c(=O)c2cccn2c2cccnc21)N1CCN(c2cccc(Cl)c2)CC1	46% (active)
Cc1nc(N2CCOCC2)c2c(C(=O)NCCc3ccccc3)c(C)oc2n1	0% (active)
COC(=O)C1(C)NC(c2ccc(OC)cc2)C2C(=O)N(c3ccccc3)C(=O)C21 (stereo not drawn)	80% (inactive)
CNC(=S)N(Cc1ccco1)Cc1cc2ccc(C)cc2[nH]c1=O	99% (inactive)
CCCn1c2ccccc2c2cnn(CC(=O)NCC3CCN(Cc4ccccc4C)CC3)c(=O)c21	55% (inactive)
CCn1c(C(=O)NCc2ccccc2C)cc2oc3ccccc3c21	14% (active)
CC(C)c1cnc2c(c1SCC(=O)Nc1cccc(F)c1)c(=O)n(C)c(=O)n2C	81% (inactive)
COc1cc2cc(C)c(SCC(=O)N3CCN(C(=O)c4ccco4)CC3)nc2cc1OC	73% (inactive)
CC(C)c1ccccc1NC(=O)c1cccs1	61% (inactive)
CCN(C(=O)c1c(C)oc2ncnc(N3CCCCC3)c12)c1cc(C)ccc1C	95% (inactive)
CCOc1ccc(C(=O)NCc2nc(-c3ccc(Cl)cc3)no2)cc1OCC	49% (inactive)
CC1(c2ccccc2)CC(C)(C)N(C(=O)c2ccccc2Cl)c2ccccc21 (stereo not drawn)	-4% (active)
Cc1ccc(CN2CCSc3ccc(C(=O)Nc4ccc(C)cc4)cc32)cc1	105% (inactive)
COc1ccc(Cl)cc1NC(=O)c1ccc2c(c1)CCN2S(C)(=O)=O	81% (inactive)
CCOc1ccc(-c2nonc2NC(=O)c2oc3ccc(Cl)cc3c2C)cc1	64% (inactive)
CC(=O)c1sc2c(c1C)c(=O)n(-c1ccc(Cl)cc1)c(=O)n2Cc1cc(=O)n2cc(Cl)ccc2n1	58% (inactive)

Structure (SMILES)	survival
COc1ccccc1/C=C/c1nc(C#N)c(NCCc2ccccc2)o1	71% (inactive)
Cc1cccc(C)c1NS(=O)(=O)c1ccc(NS(=O)(=O)c2ccc3c(c2)OCCO3)cc1	110% (inactive)
COc1ccc(NC(=O)C2=C(C)Nc3nc(SCc4ccccc4)nn3C2c2cc(OC)ccc2OC)cc1 (stereo not drawn)	78% (inactive)
CCN1/C(=C2\C(=O)N(c3ccc(Cl)cc3)N=C2C)C=Cc2ccccc21	68% (inactive)
CCCc1cc(=O)[nH]c(Nc2cc(C)cc(C)c2)n1	108% (inactive)
COc1ccc(CNC(=O)C2=C(C)C(=O)OC23CCCCC3)cc1	82% (inactive)
COc1ccc(-c2nc3sc(CCNC(=O)c4ccccc4C)c(C)n3n2)cc1	77% (inactive)
COc1ccc(CCC(=O)NCc2ccc3c(c2)CCN3C(=O)c2cccc(C)c2)cc1	76% (inactive)
CCOC(=O)c1cnc2ccc(Br)cc2c1NCCN1CCOCC1	76% (inactive)
COc1ccc(S(=O)(=O)N2CCN(c3ccccc3OC)CC2)cc1-c1noc(C)n1	110% (inactive)
COc1ccc(CNC(=O)c2c3c(nc4ccccc24)C(=O)N(C2CCCCC2)C3)c(OC)c1	32% (active)
O=C1N/C(=N/N=C\c2ccco2)SC1Cc1cccc(C(F)(F)F)c1 (stereo not drawn)	56% (inactive)
COCCNC(=O)C(=O)NCC(c1cccnc1)N1CCN(c2ccccc2)CC1 (stereo not drawn)	54% (active)
COc1ccccc1/C=C/c1nc(C#N)c(N2CCCCC2)o1	75% (inactive)
CCc1cccc(NC(=O)CCNS(=O)(=O)c2cccc3nonc23)c1	97% (inactive)
C#CCn1cc(/C=C(/C#N)C(=O)Nc2ccccc2)c2ccccc21	54% (inactive)
COc1ccc(CNC(=O)CCc2c(C)nn(-c3ccc(N4CCOCC4)nn3)c2C)c(OC)c1	85% (inactive)
COc1cc2c(cc1OC)C(c1ccc(Cl)cc1)N(c1ccc(C)c(F)c1)C(=O)C2 (stereo not drawn)	42% (active)
CCOc1ccc(OCc2ccc(C(=O)Nc3cc(OC)c(OC)c(OC)c3)o2)cc1	54% (active)
COC(=O)c1cc(NC(=O)c2nn(C)c3c2CSc2ccccc2-3)cc(C(=O)OC)c1	88% (inactive)
O=C(Nc1ccc(C(=O)N2CCN(c3ccc(F)cc3)CC2)cc1)c1nsc2ccccc12	81% (inactive)
COc1ccc(Nc2oc(-c3ccc(COc4cccc(C)c4)o3)nc2C#N)cc1	109% (inactive)

Structure (SMILES)	survival
O/N=C1\CCCc2nnc3c(c21)CCCC3	101% (inactive)
CC1=CCC2C(=O)N(C3CCCCC3)C(=O)C2C1 (stereo not drawn)	79% (inactive)
CCOC(=O)c1c(NC(=O)c2ccc(OC)cc2)sc2c1CCCCC2	2% (active)
CCn1c(=O)cc(SCC(=O)NCc2ccc(OC)cc2OC)c2ccccc21	66% (inactive)
Cc1cccc(-n2ncc(C(=O)N3CCN(C(=O)c4ccco4)CC3)c2C2CCN(C(=O)OC(C)(C)C)CC2)c1	62% (inactive)
CC(C)COc1ccc(C(=O)Nc2cc(-c3ccccc3)no2)cc1	85% (inactive)
COc1cccc(CSc2nc3n(n2)C(c2cccnc2)C(C(=O)Nc2ccccc2C)=C(C)N3)c1 (stereo not drawn)	74% (inactive)
COc1ccc(-n2c(SCC(=O)NCc3ccco3)nc3c([nH]c4ccccc43)c2=O)cc1	102% (inactive)
Cc1coc2c(C)c3oc(=O)c(CCC(=O)NCCc4ccccc4F)c(C)c3cc12	57% (inactive)
O=C(NCC1CCCO1)c1cc2ccccc2oc1=O (stereo not drawn)	80% (inactive)
CCOc1ccc(CNC(=O)Cc2ccc(NC(=O)N3CCSc4ncccc43)cc2)cc1	96% (inactive)
CCc1ccc2occ(CC(=O)Nc3ccc(OC)c(Cl)c3)c2c1	88% (inactive)
Cc1cccc(NC(=O)c2c(NC(=O)c3ccco3)sc3c2CCC(C(C)(C)C)C3)c1 (stereo not drawn)	85% (inactive)
Cc1cccc(CSc2nc3cc(C(=O)NC4CCCC4)ccc3c(=O)n2Cc2ccccc2)c1	69% (inactive)
COc1ccc(-c2cc(C(F)(F)F)n3nc(C(=O)Nc4cc(C)ccc4C)cc3n2)cc1	70% (inactive)
Cc1cc(C)cc(NC(=O)Cn2nnc(C(=O)Nc3cc(C)cc(C)c3)c2N)c1	74% (inactive)
N#C/C(=C\c1ccc(-c2cccc(Cl)c2)o1)C(N)=O	99% (inactive)
Cc1c(-c2ccc(Cl)cc2)c(=O)oc2c(CN3CCOCC3)c(O)ccc12	82% (inactive)
Cc1cc(C)cc(NC(=O)c2cccc(N3CCCS3(=O)=O)c2)c1	101% (inactive)
COc1cc(CN(C(=O)COc2ccc(C)c(C)c2)c2ccccn2)cc(OC)c1OC	71% (inactive)
CCOc1ccc(CCNC(=O)c2sc3nc4n(c(=O)c3c2C)CCCC4)cc1	75% (inactive)
COc1ccccc1Cn1cc(C(=O)c2ccc(C)cc2)c(=O)c2cc(C)ccc21	112% (inactive)

Structure (SMILES)	survival
CC(=O)c1cccc(NC(=O)c2nc(-c3ccccc3)n(-c3ccccc3C)n2)c1	76% (inactive)
Cc1ccc(C(=O)Nc2ccc(-c3nc4ccccc4o3)cc2)cc1Cl	68% (inactive)
O=C(Cn1cnc2onc(-c3ccc(F)cc3)c2c1=O)N1CCN(c2ccccc2F)CC1	76% (inactive)
O=C(Cn1c(C(=O)N(Cc2ccco2)CC2CCCO2)cc2sccc21)c1ccccc1 (stereo not drawn)	68% (active)
COc1ccc(C(=O)Nc2ccc3nc(N4CCC(C)CC4)cc(C)c3c2)cc1	56% (inactive)
CC1CCC(N2CC(=O)N(C3CCCC3)C(c3ccc(Cl)cc3)C2=O)CC1 (stereo not drawn)	79% (inactive)
COc1cccc(C2C(C(=O)Nc3ccccc3)=C(C)Nc3nc(-c4ccccc4)nn32)c1 (stereo not drawn)	57% (active)
COc1ccc2c(c1)c1c(c(=O)n(Cc3ccccc3)c(=O)n1Cc1ccccc1)n2C	-1% (active)
CCOC(=O)C1CCN(c2cc3c(cc2NC(=O)c2ccc(Cl)cc2)n(C)c(=O)n3C)CC1	93% (inactive)
Cc1ccc(S(=O)(=O)c2cc3cc(C(=O)Nc4ccc(C)cc4C)ccc3oc2=O)cc1	89% (inactive)
COc1ccc(N(C(=O)/C=C\C(=O)Nc2ccc(Cl)cc2)C(C(=O)NCc2ccco2)c2ccc(C)cc2)cc1 (stereo not drawn)	115% (inactive)
CCCOC1(C(F)(F)F)NC(=O)N(c2ccc(Cl)cc2)C1=O (stereo not drawn)	66% (inactive)
Cc1oc(CSCCSCc2cc(C(=O)O)c(C)o2)cc1C(=O)O	94% (inactive)
COc1cc(C2CC(=O)N(c3ccc(C)c(Cl)c3)C3=C2C(=O)OC3)cc(OC)c1OC (stereo not drawn)	72% (inactive)
Cc1ccc(CSc2cn(CC(=O)N3CCCCCC3)c3ccccc23)cc1	84% (inactive)
CC(C)(C)C1CCc2c(sc(NC(=O)c3cc4ccccc4c(=O)o3)c2C(N)=O)C1 (stereo not drawn)	44% (active)
Cc1ccc(NC(=O)CSc2nc3nccnc3c(=O)n2CCc2c[nH]c3ccccc23)cc1C	37% (active)
Cc1ccc(-n2nc(C)c3c(C(=O)Nc4ccccc4C(F)(F)F)cc(C)nc32)cc1	95% (inactive)
Cc1ccc(-c2nc3cccnc3s2)cc1NC(=O)C(C)C	112% (inactive)
CC(C)Oc1ccc(CNC(=O)c2cc3cccc4c3n2CC(C)S4)cc1 (stereo not drawn)	91% (inactive)
COc1ccccc1NC(=O)CCS(=O)(=O)c1cc2c3c(c1)CCN3C(=O)CC2	99% (inactive)
Cc1ccc(NS(=O)(=O)c2ccc3nc(-c4ccccc4)[nH]c3c2)cc1Cl	6% (active)
